Statin myotox sup – protects C2C12 myotubes from simvastatin toxicity; ATP luminescence, 48 h; scaled: DMSO 0, geranylgeraniol control 100; rescue of ATP level, % at 7.49 µM; 330,000 compounds, 0.78% hits;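 active means mean ATP rescue above about 67%, or every replicate alone reaching that limit, limit read from the data, passing the limit was not always enough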;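 further: myotubes were challenged with 10 µM simvastatin during compound exposure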
PglD DTNB – inhibitors of Campylobacter jejuni PglD acetyltransferase. AID 602405. 360,000 compounds, 0.098% hits. inhibition, % at 12.5 µM. purified PglD enzyme, DTNB colorimetric CoA detection; in the data active means inhibition above about 16%, passing the limit was not always enough
CFTR F508del cor – correctors of CFTR F508del function in bronchial epithelial cells; CFBE cells, YFP halide quenching; stimulated with forskolin plus potentiator P3; % fluorescence drop versus neutral controls; activity (quench increase), % at 7.58 µM; 350,000 compounds, 0.36% hits; AID 720511;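 active means mean added fluorescence quench of at least 8% versus neutral control, with both replicates also reaching 8%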;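 further: cells transiently co-express mutant CFTR-F508del with the halide-sensitive YFP; corrector assay measuring rescue of mutant channel to the surface after 24 h compound exposure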
ARNT TACC3 PPI – disrupts binding between human ARNT and TACC3 | AlphaScreen His-ARNT PAS-B/GST-TACC3 binding, luminescence; TACC3 fragment carries E629A point mutation | inhibition, % at 9.99 µM | 390,000 compounds, 0.66% hits;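 active means mean inhibition of replicates at least 50% and at least half of replicates each reaching 50%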;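 further: 0% = complete ARNT plus TACC3 wells and 100% = ARNT alone without TACC3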
Numbers without * were called inactive; . = no result shown; + = active, no number. In the library only some 1.4% were active in any assay of this set; here they are far more common.

SMILES	Statin myotox sup	PglD DTNB	CFTR F508del cor	ARNT TACC3 PPI
CC(C)NC(=O)N(C)C[C@@H]1Oc2ccc(NC(=O)Cc3cn(C)c4ccccc34)cc2C(=O)N([C@@H](C)CO)C[C@H]1C	16	-2	4	-4
CC(C)NC(=O)Nc1cccc2c1O[C@H](CN(C)S(=O)(=O)c1ccccc1)[C@H](C)CN([C@@H](C)CO)C2=O	24	6	3	-7
Cc1cc(Br)cn2c(Cc3ccsc3)c(-c3ccc(F)cc3)nc12	10	0	8.1*	.
Cc1cccn2c(=O)c3cc(C#N)c(=N)n(CCCN4CCOCC4)c3nc12	5	-10	.	-5
Cn1c(SCc2ccccc2)nnc1-c1ccc(O)cc1	0	-6	-1	+
CC(C)NC(=O)Nc1ccc2c(c1)C(=O)N([C@@H](C)CO)C[C@@H](C)[C@H](CN(C)S(=O)(=O)c1cn(C)cn1)O2	.	-1	0	-5
CCC(=O)N1[C@H](CN(CC)C(C)=O)[C@@H](c2ccc(-c3ccccc3)cc2)[C@@H]1CO	7	0	8.9*	-10
O=C(CN1C(=O)c2ccccc2C1=O)OCC(=O)c1ccc(F)cc1	-14	-6	-1	-3
CCCn1c(SCC(=O)Nc2nc(C)c(C(=O)OC)s2)nnc1C(C)C	2	0	.	-4
CO[C@@H]1CN(C)C(=O)c2ccc(NC(=O)C3CC3)cc2OC[C@H](C)N(C(=O)NC(C)C)C[C@H]1C	15	1	-3	-2
Cn1cccc1-c1nc2ccc(NC(=O)c3cccs3)cc2[nH]1	-36	6	.	36*
Cc1cc(N2CCCC2)nc(-c2ccccc2O)n1	115*	.	.	-6
C[C@H]1CN([C@@H](C)CO)C(=O)Cc2cc(NC(=O)Cc3cn(C)c4ccccc34)ccc2O[C@@H]1CN(C)C(=O)Nc1ccccc1	6	1	-3	-7
C[C@H](CO)N1C[C@H](C)[C@@H](CN(C)C(=O)NC2CCCCC2)Oc2cc(C#Cc3ccc(F)cc3)ccc2S1(=O)=O	9	-1	8.5*	4
C[C@H](CO)N1C[C@H](C)[C@@H](CN(C)S(=O)(=O)c2cn(C)cn2)OCCCC[C@H](C)Oc2ccc(NS(=O)(=O)c3ccc(F)cc3)cc2C1=O	-35	0	-1	1
O=C(NC1Cc2ccccc2C1)[C@@H]1[C@@H](CO)[C@@H]2Cn3c(ccc(C4=CCCCC4)c3=O)[C@@H]2N1CC1CC1	.	.	1	.
CCCCOC(=O)C1=C(C)NC2(O)c3ccccc3C(=O)C12O (configuration not stated)	-4	0	.	-9
COc1cccc(NC(=O)Nc2ccc3c(c2)OC[C@H](C)NC[C@@H](C)[C@@H](OC)CN(C)C3=O)c1	-3	-2	0	0
Cc1cc(=S)nc(-c2ccccn2)[nH]1	.	.	-5	59*
Cc1cc(NC2=CC(=O)C(=O)c3ccccc32)no1	.	.	0	37*
CCOC(=O)C1=C(C)N(CCCCCC(=O)O)C(=O)NC1c1ccccc1Cl (configuration not stated)	105*	-5	2	2
Cc1nnc2n(-c3ccccc3)c(=O)c3c4c(sc3n12)COC(C)(C)C4	105*	-1	.	-1
COc1ccc2c3c(n(C)c2c1)[C@H](CO)N(C(=O)NC(C)C)CC31CN(CC2CC2)C1	.	.	2	.
O=C(c1cc2cc(Cl)cc(Cl)c2oc1=O)N1CCOCC1	115*	.	.	-10
CN1CCN(Cc2cc(COCc3ccccc3)c3cccnc3c2O)CC1	59	0	.	2
SMILES	Statin myotox sup	PglD DTNB	CFTR F508del cor	ARNT TACC3 PPI
CC(C)Nc1nc(NC(C)C)nc(N(C)n2cnnc2)n1	98*	-3	.	2
CCN(C(=S)Nc1cccnc1)c1cccc2ccccc12	.	.	2	51*
CN(C)S(=O)(=O)c1cccc(NC(=S)N/N=C/c2cc(Br)ccc2O)c1	30	4	-2	62*
COc1ccc(NC(=O)C(=O)NCC2CCCN2S(=O)(=O)c2cccs2)cc1 (configuration not stated)	-3	1	17*	-2
CSc1nc2nc3c(c(=O)n2[nH]1)CCCC3	119*	2	.	-2
O=C(Nc1ccc(C(=O)N2CCCCC2)cc1)c1ccc(Br)cc1	.	-1	.	0
COc1ccc2c3c(n(C)c2c1)[C@H](CO)N(CC1CCCC1)CC31CN(C(C)=O)C1	.	.	1	.
COc1cc(-c2ccccc2)nc2ccccc12	95*	-5	.	-6
C[C@H](NC(=O)[C@H]1[C@H](CO)[C@H]2Cn3c(ccc(-c4cccc(F)c4)c3=O)[C@H]2N1C)c1ccccc1	.	.	0	.
Cn1ncc([N+](=O)[O-])c1C(=O)Nc1ccn(Cc2ccccc2F)n1	2	-1	-3	-1
CCn1c(CSc2nc(C)cc(C)n2)nnc1SCC(=O)Nc1nc(-c2ccccc2)cs1	117*	1	.	-12
CCc1cccc(NC(=O)c2ccc(CNc3c(N4CCCC4)c(=O)c3=O)cc2)c1	100*	5	-1	-5
O=C(c1cc(-c2ccncc2)nc2c(Cl)cccc12)N1CCN(c2ccccc2F)CC1	-8	4	14*	13
COc1ccc(NC(=O)N2CC3(C2)CN(C(=O)c2cccnc2)[C@@H](CO)c2[nH]c4cc(OC)ccc4c23)cc1	.	.	0	.
CN1CCN(c2ccc(NC(=O)c3ccc([N+](=O)[O-])o3)cc2Cl)CC1	94*	1	0	2
COc1ccc2c3c([nH]c2c1)[C@H](CO)N(Cc1ccccc1)CC31CN(S(=O)(=O)c2ccc(C)cc2)C1	.	.	4	.
COCCNC(=O)CCSc1nc(-c2ccc(OC)cc2)cc(C(F)(F)F)n1	87*	7	.	.
COc1ccc(-c2cc(C(=O)N3CCN(c4ccccn4)CC3)c3ccccc3n2)cc1	-7	-3	.	4
CCOC(=O)C1(C)NC(c2ccc(N(C)C)cc2)C2C(=O)N(c3ccc(OC)cc3)C(=O)C21 (configuration not stated)	115*	13	.	-20
Cn1ncc(C#N)c1/N=C/N1CCCCCC1	-5	0	.	-12
CC(=O)N1[C@@H](CO)[C@@H]2c3ccccc3N(S(=O)(=O)c3ccc(F)cc3)C[C@@H]21	16	-1	1	3
CCCNC(=O)C[C@H]1CC[C@H]2[C@@H](COc3ccc(NC(=O)c4cc(F)cc(F)c4)cc3C(=O)N2C)O1	-3	-1	1	-11
O=C1C[C@@H]2c3c(cccc3CN1Cc1ccccc1F)C[C@@H](O)[C@H]2O	126*	4	-2	-5
Cc1cc(C)nc(SCC(=O)Nc2ccc(Br)cn2)n1	-12	5	.	-1
CC=Cc1ccc2n(c1=O)C[C@H]1[C@H](CO)[C@@H](C(=O)NCC3CC3)N(C(=O)C3CCOCC3)[C@@H]21 (mixture of isomers)	18	-2	0	3
Cc1ccc(Nc2cc(C)nn2-c2nc(C)cc(=O)[nH]2)cc1	.	3	.	63*
CCOC(=O)C1=C(C)NC(C)=C(C(=O)OCC)C1c1cn(-c2ccccc2)nc1-c1ccco1	.	.	.	62*
